# Reference: PubChem BioAssay (NCI)
# About 79,000 compounds went through this panel and 15% of them were active in at least one assay; those are over-represented in the sample as a whole. Values without a mark were called inactive. Active and inactive are the calls of the source. No stated cut-off is given here; in the data, active means growth inhibition above about 70%; inactive means the rest.
# Legend:
# [1] = NCI Yeast Anticancer Drug Screen. Data for the rad52 strain (AID 147);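 further: 0% = growth of vehicle-treated control cultures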; conditions: S. cerevisiae rad52 mutant growth inhibition, stronger effect = higher value
# Procedure, shortened: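 Compounds are applied to a genetically defined yeast strain lacking normal DNA damage repair, and inhibition of growth is expressed relative to cultures given vehicle only.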
# [2] = NCI Yeast Anticancer Drug Screen. Data for the wt1 strain (AID 149);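 further: 0% = growth of vehicle-treated wt1 cultures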; conditions: S. cerevisiae wt1 strain (SPY 50644) growth inhibition, stronger effect = higher value
# Procedure, shortened: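 wt1 strain grown with compound or vehicle; inhibition taken from the growth difference.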
# [3] = NCI Yeast Anticancer Drug Screen. Data for the rad50EPP+ strain (AID 151);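 further: 0% = growth of vehicle-treated control cultures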; conditions: S. cerevisiae rad50 mutant strain, stronger effect = higher value
# Procedure, shortened: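 Compounds were applied to the rad50EPP+ yeast strain, which bears a defined DNA repair alteration, and growth inhibition was determined relative to vehicle-treated cultures.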
# [4] = NCI Yeast Anticancer Drug Screen. Data for the mgt1 strain (AID 153); conditions: S. cerevisiae mgt1 mutant growth inhibition, stronger effect = higher value
# Procedure, shortened: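 Strain: mgt1 yeast, one of a set carrying defined DNA damage repair or cell cycle control alterations. Compound-treated growth compared with vehicle.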
# [5] = NCI Yeast Anticancer Drug Screen. Data for the rad50 strain (AID 155);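 further: 0% = growth of vehicle-only cultures of the same strain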; conditions: S. cerevisiae rad50 strain growth inhibition, stronger effect = higher value
# Procedure, shortened: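 DNA repair mutant yeast, compound exposure, growth read-out; inhibition is taken relative to vehicle.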
# [6] = NCI Yeast Anticancer Drug Screen. Data for the mec2-1 strain (AID 157); conditions: S. cerevisiae mec2-1 strain, stronger effect = higher value
# Procedure, shortened: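 Strain: mec2-1 (DNA repair/cell cycle alteration). Compound exposure, then growth measured; inhibition expressed relative to vehicle.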
# [7] = NCI Yeast Anticancer Drug Screen. Data for the rad14 strain (AID 159);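 further: 0% = growth of vehicle-treated control cultures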; conditions: S. cerevisiae rad14 strain growth inhibition, stronger effect = higher value
# Procedure, shortened: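 DNA repair-defective yeast, compound-exposed; % growth inhibition derived by comparison with vehicle-treated controls.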
# [8] = NCI Yeast Anticancer Drug Screen. Data for the sgs1 mgt1 strain (AID 161);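 further: 0% = growth of cultures given vehicle only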; conditions: S. cerevisiae sgs1 mgt1 strain, stronger effect = higher value
# Procedure, shortened: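 Test agents were incubated with a DNA-repair-mutant yeast strain. Growth was then read and compared against vehicle-treated controls.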
# [9] = NCI Yeast Anticancer Drug Screen. Data for the CLN2oe strain (AID 163);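 further: 0% = growth of vehicle-only control cultures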; conditions: S. cerevisiae CLN2oe strain, stronger effect = higher value
# Procedure, shortened: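 Growth of a genetically modified yeast strain is measured after compound exposure and compared with cultures given vehicle alone.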
# [10] = NCI Yeast Anticancer Drug Screen. Data for the cln2 rad14 strain (AID 165);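 further: 0% = growth equal to vehicle treated cultures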; conditions: S. cerevisiae cln2 rad14 strain, stronger effect = higher value
# Procedure, shortened: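 Compounds are applied to the cln2 rad14 yeast strain, and growth is then compared with that of vehicle-treated cultures to give inhibition.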
# [11] = NCI Yeast Anticancer Drug Screen. Data for the bub3 strain (AID 167); conditions: S. cerevisiae bub3 mutant strain, stronger effect = higher value
# Procedure, shortened: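 In this screen, a yeast mutant lacking normal mitotic checkpoint function is challenged with compound. Relative growth versus vehicle gives the inhibition value.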
# [12] = NCI Yeast Anticancer Drug Screen. Data for the wt2 strain (AID 169);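 further: 0% = growth of vehicle-treated yeast cultures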; conditions: S. cerevisiae wt2 strain growth inhibition, stronger effect = higher value
# Procedure, shortened: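 This strain belongs to a panel of yeast strains with defined genetic alterations in DNA damage repair or cell cycle control. Compounds are applied, and growth inhibition is measured against vehicle-treated cultures.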
# [13] = NCI Yeast Anticancer Drug Screen. Data for the sgs1 strain (AID 173);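 further: 0% = growth of vehicle-only control cultures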; conditions: S. cerevisiae sgs1 mutant, stronger effect = higher value
# Procedure, shortened: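 Growth of a yeast strain bearing a defined genetic alteration is measured after compound treatment. Inhibition is expressed relative to vehicle-only controls.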
# [14] = NCI Yeast Anticancer Drug Screen. Data for the mlh1 rad18 strain (AID 175); conditions: S. cerevisiae mlh1 rad18 strain growth inhibition, stronger effect = higher value
# Procedure, shortened: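 Read-out is yeast growth inhibition, calculated against vehicle-only controls. The compound was applied to a strain engineered with DNA damage repair alterations.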
# [15] = NCI Yeast Anticancer Drug Screen. Data for the rad18 strain (AID 177); conditions: S. cerevisiae rad18 mutant growth inhibition, stronger effect = higher value
# Procedure, shortened: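 Growth of the mutant yeast strain after compound exposure, normalised to vehicle-only cultures.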
# [16] = NCI Yeast Anticancer Drug Screen. Data for the mlh1 strain (AID 171);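 further: 0% = growth of vehicle-treated control cultures of the same strain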; conditions: S. cerevisiae mlh1 strain growth inhibition, stronger effect = higher value
# Procedure, shortened: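 Growth of the mutant yeast strain after compound exposure, expressed as inhibition relative to vehicle-only controls.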
# [17] = at 5.0 µM (retest, dose inferred, filed as 0.5)
# [18] = at 50.0 µM (retest, dose inferred, filed as 5.0)
compound,measurement,setting,value
O=C(O)C1CCCCC1c1c2ccc(=O)cc-2oc2cc(O)ccc12 (stereo unspecified),growth inhibition,[1]; at 1.2 µM,2%
same,growth inhibition,[1]; at 3.7 µM,-3%
same,growth inhibition,[1]; at 11.0 µM,1%
same,growth inhibition,[1]; at 33.0 µM,39%
same,growth inhibition,[1]; at 100.0 µM,93% (active)
same,growth inhibition,[2]; at 1.2 µM,-24%
same,growth inhibition,[2]; at 3.7 µM,-19%
same,growth inhibition,[2]; at 11.0 µM,-21%
same,growth inhibition,[2]; at 33.0 µM,12%
same,growth inhibition,[2]; at 100.0 µM,91% (active)
same,growth inhibition,[3]; at 1.2 µM,11%
same,growth inhibition,[3]; at 3.7 µM,16%
same,growth inhibition,[3]; at 11.0 µM,16%
same,growth inhibition,[3]; at 33.0 µM,22%
same,growth inhibition,[3]; at 100.0 µM,38%
same,growth inhibition,[4]; at 1.2 µM,15%
same,growth inhibition,[4]; at 3.7 µM,16%
same,growth inhibition,[4]; at 11.0 µM,21%
same,growth inhibition,[4]; at 33.0 µM,46%
same,growth inhibition,[4]; at 100.0 µM,95% (active)
same,growth inhibition,[5]; at 1.2 µM,16%
same,growth inhibition,[5]; at 3.7 µM,19%
same,growth inhibition,[5]; [17],52%
same,growth inhibition,[5]; at 11.0 µM,9%
same,growth inhibition,[5]; at 33.0 µM,28%
same,growth inhibition,[5]; [18],95% (active)
same,growth inhibition,[5]; at 50.0 µM,86.3% (active)
same,growth inhibition,[5]; at 100.0 µM,90% (active)
same,growth inhibition,[6]; at 1.2 µM,-3%
same,growth inhibition,[6]; at 3.7 µM,-1%
same,growth inhibition,[6]; [17],59%
same,growth inhibition,[6]; at 11.0 µM,3%
same,growth inhibition,[6]; at 33.0 µM,17%
same,growth inhibition,[6]; [18],94% (active)
same,growth inhibition,[6]; at 50.0 µM,86.8% (active)
same,growth inhibition,[6]; at 100.0 µM,92% (active)
same,growth inhibition,[7]; at 1.2 µM,-21%
same,growth inhibition,[7]; at 3.7 µM,-20%
same,growth inhibition,[7]; at 11.0 µM,-18%
same,growth inhibition,[7]; at 33.0 µM,0%
same,growth inhibition,[7]; at 100.0 µM,92% (active)
same,growth inhibition,[8]; [17],10%
same,growth inhibition,[8]; [18],77% (active)
same,growth inhibition,[8]; at 50.0 µM,89.5% (active)
same,growth inhibition,[9]; at 1.2 µM,13%
same,growth inhibition,[9]; at 3.7 µM,14%
same,growth inhibition,[9]; at 11.0 µM,12%
same,growth inhibition,[9]; at 33.0 µM,37%
same,growth inhibition,[9]; at 100.0 µM,94% (active)
same,growth inhibition,[10]; [17],43%
same,growth inhibition,[10]; [18],87% (active)
same,growth inhibition,[10]; at 50.0 µM,86.4% (active)
same,growth inhibition,[11]; at 1.2 µM,14%
same,growth inhibition,[11]; at 3.7 µM,22%
same,growth inhibition,[11]; [17],44%
same,growth inhibition,[11]; at 11.0 µM,27%
same,growth inhibition,[11]; at 33.0 µM,55%
same,growth inhibition,[11]; [18],88% (active)
same,growth inhibition,[11]; at 50.0 µM,86.7% (active)
same,growth inhibition,[11]; at 100.0 µM,92% (active)
same,growth inhibition,[12]; at 1.2 µM,-20%
same,growth inhibition,[12]; at 3.7 µM,-18%
same,growth inhibition,[12]; at 11.0 µM,-7%
same,growth inhibition,[12]; at 33.0 µM,15%
same,growth inhibition,[12]; at 100.0 µM,94% (active)
same,growth inhibition,[13]; at 1.2 µM,-17%
same,growth inhibition,[13]; at 3.7 µM,-15%
same,growth inhibition,[13]; at 11.0 µM,-15%
same,growth inhibition,[13]; at 33.0 µM,13%
same,growth inhibition,[13]; at 100.0 µM,91% (active)
same,growth inhibition,[14]; [17],47%
same,growth inhibition,[14]; [18],93% (active)
same,growth inhibition,[14]; at 50.0 µM,81.5% (active)
same,growth inhibition,[15]; at 1.2 µM,-12%
same,growth inhibition,[15]; at 3.7 µM,-18%
same,growth inhibition,[15]; at 11.0 µM,-3%
same,growth inhibition,[15]; at 33.0 µM,25%
same,growth inhibition,[15]; at 100.0 µM,93% (active)
NNc1ccccc1-c1nc2ccccc2[nH]1,growth inhibition,[1]; at 1.2 µM,1%
same,growth inhibition,[1]; at 3.7 µM,7%
same,growth inhibition,[1]; at 11.0 µM,9%
same,growth inhibition,[1]; at 33.0 µM,17%
same,growth inhibition,[1]; at 100.0 µM,60%
same,growth inhibition,[2]; at 1.2 µM,-4%
same,growth inhibition,[2]; at 3.7 µM,-3%
same,growth inhibition,[2]; at 11.0 µM,-5%
same,growth inhibition,[2]; at 33.0 µM,-4%
same,growth inhibition,[2]; at 100.0 µM,25%
same,growth inhibition,[3]; at 1.2 µM,2%
same,growth inhibition,[3]; at 3.7 µM,6%
same,growth inhibition,[3]; at 11.0 µM,12%
same,growth inhibition,[3]; at 33.0 µM,24%
same,growth inhibition,[3]; at 100.0 µM,59%
same,growth inhibition,[4]; at 1.2 µM,-3%
same,growth inhibition,[4]; at 3.7 µM,-2%
same,growth inhibition,[4]; at 11.0 µM,0%
same,growth inhibition,[4]; at 33.0 µM,-1%
same,growth inhibition,[4]; at 100.0 µM,48%
same,growth inhibition,[5]; at 1.2 µM,-1%
same,growth inhibition,[5]; at 3.7 µM,5%
same,growth inhibition,[5]; [17],-144%
same,growth inhibition,[5]; at 11.0 µM,6%
same,growth inhibition,[5]; at 33.0 µM,26%
same,growth inhibition,[5]; [18],53%
same,growth inhibition,[5]; at 50.0 µM,75.9% (active)
same,growth inhibition,[5]; at 100.0 µM,60%
same,growth inhibition,[6]; at 1.2 µM,3%
same,growth inhibition,[6]; at 3.7 µM,3%
same,growth inhibition,[6]; [17],-50%
same,growth inhibition,[6]; at 11.0 µM,2%
same,growth inhibition,[6]; at 33.0 µM,1%
same,growth inhibition,[6]; [18],-40%
same,growth inhibition,[6]; at 50.0 µM,48.4%
same,growth inhibition,[6]; at 100.0 µM,20%
same,growth inhibition,[7]; at 1.2 µM,-2%
same,growth inhibition,[7]; at 3.7 µM,-5%
same,growth inhibition,[7]; at 11.0 µM,-1%
same,growth inhibition,[7]; at 33.0 µM,0%
same,growth inhibition,[7]; at 100.0 µM,49%
same,growth inhibition,[8]; [17],-61%
same,growth inhibition,[8]; [18],27%
same,growth inhibition,[8]; at 50.0 µM,11.7%
same,growth inhibition,[9]; at 1.2 µM,-2%
same,growth inhibition,[9]; at 3.7 µM,-1%
same,growth inhibition,[9]; at 11.0 µM,-3%
same,growth inhibition,[9]; at 33.0 µM,-9%
same,growth inhibition,[9]; at 100.0 µM,35%
same,growth inhibition,[10]; [17],-63%
same,growth inhibition,[10]; [18],-73%
same,growth inhibition,[10]; at 50.0 µM,32.1%
same,growth inhibition,[11]; at 1.2 µM,-6%
same,growth inhibition,[11]; at 3.7 µM,-4%
same,growth inhibition,[11]; [17],-65%
same,growth inhibition,[11]; at 11.0 µM,-3%
same,growth inhibition,[11]; at 33.0 µM,-3%
same,growth inhibition,[11]; [18],-30%
same,growth inhibition,[11]; at 50.0 µM,76.9% (active)
same,growth inhibition,[11]; at 100.0 µM,30%
same,growth inhibition,[12]; at 1.2 µM,1%
same,growth inhibition,[12]; at 3.7 µM,0%
same,growth inhibition,[12]; at 11.0 µM,-1%
same,growth inhibition,[12]; at 33.0 µM,-1%
same,growth inhibition,[12]; at 100.0 µM,47%
same,growth inhibition,[16]; at 1.2 µM,6%
same,growth inhibition,[16]; at 3.7 µM,-3%
same,growth inhibition,[16]; at 11.0 µM,-3%
same,growth inhibition,[16]; at 33.0 µM,-3%
same,growth inhibition,[16]; at 100.0 µM,47%
same,growth inhibition,[14]; [17],-114%
same,growth inhibition,[14]; [18],-3%
same,growth inhibition,[14]; at 50.0 µM,91% (active)
same,growth inhibition,[15]; at 1.2 µM,0%
same,growth inhibition,[15]; at 3.7 µM,-2%
same,growth inhibition,[15]; at 11.0 µM,0%
same,growth inhibition,[15]; at 33.0 µM,0%
same,growth inhibition,[15]; at 100.0 µM,48%
